Consider 16 compounds from PubChem BioAssay (Tox21).

For experiment [1], the target named is Peroxisome proliferator-activated receptor delta (Homo sapiens) (UniProt Q03181). Put plainly: qHTS assay to identify small molecule agonists of the peroxisome proliferator-activated receptor delta (PPARd) signaling pathway (AID 743212; calls by dose curve; also: % is scaled to controls: 0 for no effect and ±100 for the full control effect). In short, it runs like this: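 GeneBLAzer UAS-bla HEK293H cells carrying a PPARδ construct were exposed to compounds at 37 °C. Beta-lactamase activity was read by FRET fluorescence after 2 h at room temperature with LiveBLAzer B/G substrate.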

For experiment [2] the target is unchanged. Briefly: qHTS assay to identify small molecule antagonists of the peroxisome proliferator-activated receptor delta (PPARd) signaling pathway (AID 743215; active = well fitted inhibition curve with a large enough effect in the signal ratio in the repeat runs, not every such curve was filed as active; the % refers to the signal ratio;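 also: cells stimulated with agonist L165041 at 300 nM final during compound exposure; series mostly up to about 62 µM; % is scaled to controls: 0 for no effect and ±100 for the full control effect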). In short, it runs like this:
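PPARd-bla HEK293H cells (UAS-bla reporter) preincubated 5 h, then given compound plus 300 nM final L165041 agonist for 17 h at 37 C. Beta-lactamase activity read by LiveBLAzer B/G FRET substrate fluorescence after 2 h at room temperature.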
A general note: qHTS replaces the single test concentration by a dilution series.

The target of experiment [3] is Bile acid receptor (Homo sapiens) (UniProt Q96RI1). Briefly: qHTS assay to identify small molecule agonists of the farnesoid-X-receptor (FXR) signaling pathway (AID 743220; active = well fitted activation curve with a large enough effect in the signal ratio in the repeat runs, not every such curve was filed as active; the % refers to the signal ratio; also: % is scaled to controls: 0 for no effect and ±100 for the full control effect). The method, boiled down: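 Beta-lactamase reporter under UAS control in GeneBLAzer FXR HEK 293T cells (5000/well) measured with LiveBLAzer FRET substrate after 2 h at room temperature. Compound exposure lasted 16 h at 37C.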

Experiment [4] is described as follows: qHTS assay to identify small molecule antagonists of the farnesoid-X-receptor (FXR) signaling pathway - cell viability counter screen (AID 743221; active = well fitted cell-killing curve with a large enough effect in the repeat runs, not every such curve was filed as active; also: nearly all actives have a fitted effect of over 50% in size; also: potency is read from the fitted curve at half-maximal effect). The method, boiled down: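 After a 5 h settling period, FXR-bla HEK 293T cells receive compound and chenodeoxycholic acid (50 uM final) and incubate 16 h at 37 C; CellTiter-Glo luminescence, read after 30 min at room temperature, reports cell viability.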

Experiment [5] is described as follows: qHTS assay to identify small molecule agonists of the vitamin D receptor (VDR) signaling pathway - cell viability counter screen (AID 743224). Also: nearly all actives have a fitted effect of over 50% in size. Also: potency is read from the fitted curve at half-maximal effect. In short, it runs like this:
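VDR-bla cells, 4 h after plating, exposed to compounds for 16 h at 37C; viability then read in the same wells as CellTiter-Glo luminescence after 30 min at room temperature, following the bla FRET read.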

A short description of experiment [6]: qHTS assay to identify small molecule antagonists of the retinoid-related orphan receptor gamma (ROR-gamma) signaling pathway - cell viability counter screen (AID 1159520). Also: % is scaled to controls: 0 for no effect and ±100 for the full control effect; nearly all actives have a fitted effect of over 50% in size. In short, it runs like this:
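Tet-on ROR gamma CHO cells were given compounds for 2 hr, then doxycycline hyclate at 1 uM final, and incubated 16 hr at 37 C. Viability was measured as ATP content by CellTiter-Glo luminescence.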

Experiment [7] is described as follows: qHTS assay to identify small molecule agonists of the RXR signaling pathway - cell viability counter screen (AID 1159529). Also: nearly all actives have a fitted effect of over 50% in size. Also: potency is read from the fitted curve at half-maximal effect. In short, it runs like this:
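In this parallel viability measure, GeneBLAzer RXR-alpha HEK 293T cells (2% charcoal-stripped FBS) were given a 5 hr preincubation, treated with compounds 16 hr at 37 C, and read by CellTiter-Glo luminescence.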

Experiment [8] can be described thus: qHTS assay to identify small molecule antagonists of the retinoid acid receptor (RAR) signaling pathway - cell viability counter screen (AID 1159551). Also: nearly all actives have a fitted effect of over 35% in size. Also: potency is read from the fitted curve at half-maximal effect. The method, boiled down:
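C3RL4 RARE-luciferase cells, 1,000/well, incubated overnight, then dosed with compound plus 1 uM retinol (final). After 6 hr at 37 C, viability read by CellTiter-Glo ATP luminescence following 30 min at room temperature.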

Experiment [9] addresses Nuclear receptor ROR-gamma (Homo sapiens) (UniProt P51449). Briefly: qHTS assay to identify small molecule antagonists of the retinoid-related orphan receptor gamma (ROR-gamma) signaling pathway (AID 1159521; also: nearly all actives have a fitted effect of over 50% in size; also: potency is read from the fitted curve at half-maximal effect). The method, boiled down:
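Decreased RORE-driven luciferase luminescence indicates antagonism. Tet-on RORγ CHO cells received compound, then 1 uM final doxycycline 2 h later; signal read after 16 h incubation.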

The nature of experiment [10]: qHTS assay to identify small molecule agonists of the AP-1 signaling pathway - cell viability counter screen (AID 1159525; calls by dose curve; also: nearly all actives have a fitted effect of over 55% in size). The method, boiled down:
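AP-1-bla ME-180 cells in Opti-MEM with 0.5% dialyzed FBS, compound exposure 5 h at 37 C in 15-point titration. Viability read in the same wells as ATP content by CellTiter-Glo luminescence, normalised to tetra-n-octylammonium bromide and DMSO controls.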

The nature of experiment [11]: qHTS assay to identify small molecule agonists of the AP-1 signaling pathway (AID 1159526; calls by dose curve; also: potency is read from the fitted curve at half-maximal effect).
Experiment [12] deals with Retinoic acid receptor RXR-alpha (Homo sapiens) (UniProt P19793). Put plainly: qHTS assay to identify small molecule agonists of the RXR signaling pathway (AID 1159527; calls by dose curve; also: nearly all actives have a fitted effect of over 35% in size; also: potency is read from the fitted curve at half-maximal effect). In short, it runs like this:
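16 hr incubation of compound-treated RXR-alpha-UAS-bla HEK 293T cells (2% charcoal-stripped FBS, 37 C) preceded a 2 hr room-temperature LiveBLAzer FRET substrate step and blue/green fluorescence measurement.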

The nature of experiment [13]: qHTS assay to identify small molecule agonists of the peroxisome proliferator-activated receptor delta (PPARd) signaling pathway - cell viability counter screen (AID 743211). Also: nearly all actives have a fitted effect of over 55% in size. Also: potency is read from the fitted curve at half-maximal effect. The method, boiled down:
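qHTS cell viability: PPARd-bla HEK293H; 17 h cpd, 37C; CellTiter-Glo, luminescence at 30 min RT.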

Experiment [14] can be described thus: qHTS assay to identify small molecule antagonists of the peroxisome proliferator-activated receptor delta (PPARd) signaling pathway - cell viability counter screen (AID 743213). The method, boiled down: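 Same-well viability: cells pre-incubated 5 h, dosed with compound plus 300 nM L165041, kept 17 h at 37 C, FRET substrate 2 h RT, then CellTiter-Glo 30 min RT and luminescence.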

The target in experiment [15] is Bile acid receptor (Homo sapiens) (UniProt Q96RI1). Briefly: qHTS assay to identify small molecule antagonists of the farnesoid-X-receptor (FXR) signaling pathway (AID 743217; active = well fitted inhibition curve with a large enough effect in the signal ratio in the repeat runs, not every such curve was filed as active; the % refers to the signal ratio; also: % is scaled to controls: 0 for no effect and ±100 for the full control effect). The method, boiled down: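 FXR-UAS-bla HEK 293T cells (beta-lactamase reporter) given compound plus chenodeoxycholic acid (50 uM final), 16 h at 37C. LiveBLAzer B/G FRET substrate added for 2 h at room temperature; fluorescence read.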

A short description of experiment [16]: qHTS assay to identify small molecule agonists of the farnesoid-X-receptor (FXR) signaling pathway - cell viability counter screen (AID 743218). Also: nearly all actives have a fitted effect of over 45% in size. Also: potency is read from the fitted curve at half-maximal effect. The method, boiled down:
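FXR-UAS-bla HEK 293T cells exposed to compounds for 16 h at 37C. Cytotoxicity read in the same wells by CellTiter-Glo luminescence after 30 min at room temperature, following the beta-lactamase FRET read.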

The nature of experiment [17]: qHTS assay to identify small molecule antagonists of the retinoic acid receptor (RAR) signaling pathway (AID 1159552). The method, boiled down: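 C3RL4 RARE-luc cells, overnight plating; retinol 1 uM final added right after compound; 6 hr 37 C; luciferase read at 30 min RT.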
Experiment [18] addresses Vitamin D3 receptor (Homo sapiens) (UniProt P11473). Put plainly: qHTS assay to identify small molecule agonists of the vitamin D receptor (VDR) signaling pathway (AID 743222; calls by dose curve; also: % is scaled to controls: 0 for no effect and ±100 for the full control effect). The method, boiled down:
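VDR-bla cells plated 4 h at 37 C, then exposed to compounds for 16 h at 37 C. Beta-lactamase reporter activity measured by fluorescence after 2 h room-temperature loading with LiveBLAzer B/G FRET substrate.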

Experiment [19] has the same target. Briefly: qHTS assay to identify small molecule antagonists of the vitamin D receptor (VDR) signaling pathway (AID 743223; active = well fitted inhibition curve with a large enough effect in the signal ratio in the repeat runs, not every such curve was filed as active; the % refers to the signal ratio; also: % is scaled to controls: 0 for no effect and ±100 for the full control effect). In short, it runs like this: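 Reporter line VDR-bla; stimulus 1alpha,25-(OH)2 vitamin D3, 3 nM final; compound co-addition, 16 h 37C/5% CO2; LiveBLAzer B/G substrate 2 h RT; fluorescence intensity.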
Experiment [20] can be described thus: qHTS assay to identify small molecule antagonists of the vitamin D receptor (VDR) signaling pathway - cell viability counter screen (AID 743225). Also: nearly all actives have a fitted effect of over 50% in size. Also: potency is read from the fitted curve at half-maximal effect. The method, boiled down:
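Parallel cytotoxicity test: VDR-UAS-bla HEK 293T, 3 nM (final) 1-alpha,25-dihydroxyvitamin D3 with test compound, 16 h, 37C. Endpoint is CellTiter-Glo luminescence in the same wells.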

The structures appear in SMILES notation. Records with an inconclusive call do not appear. Unmarked numbers belong to inactive results. The source made the active and inactive calls. Unless noted, calls follow the shape of the dose curve; as a rule, active = well fitted curve in the direction sought with a large enough effect in the repeat runs; inconclusive = weak or mixed curves; inactive = no such curve, though single readings can be large; an effect the other way counts as inactive or inconclusive.

Bile acid receptor (Homo sapiens), sequence (Q96RI1 whole entry, looked up): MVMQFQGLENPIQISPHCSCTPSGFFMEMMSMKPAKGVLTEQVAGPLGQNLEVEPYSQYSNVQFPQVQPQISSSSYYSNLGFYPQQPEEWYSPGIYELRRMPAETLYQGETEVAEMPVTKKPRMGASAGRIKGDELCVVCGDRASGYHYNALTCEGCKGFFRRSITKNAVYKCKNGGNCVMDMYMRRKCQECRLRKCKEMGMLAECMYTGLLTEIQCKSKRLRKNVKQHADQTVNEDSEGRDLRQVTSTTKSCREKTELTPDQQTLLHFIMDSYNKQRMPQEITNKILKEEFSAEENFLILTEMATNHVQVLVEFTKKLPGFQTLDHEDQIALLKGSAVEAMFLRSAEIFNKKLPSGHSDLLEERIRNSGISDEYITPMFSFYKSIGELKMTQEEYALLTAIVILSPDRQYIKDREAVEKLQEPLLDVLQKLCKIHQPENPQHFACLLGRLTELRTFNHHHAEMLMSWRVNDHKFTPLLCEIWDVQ
Peroxisome proliferator-activated receptor delta (Homo sapiens), sequence (Q03181 whole entry, looked up): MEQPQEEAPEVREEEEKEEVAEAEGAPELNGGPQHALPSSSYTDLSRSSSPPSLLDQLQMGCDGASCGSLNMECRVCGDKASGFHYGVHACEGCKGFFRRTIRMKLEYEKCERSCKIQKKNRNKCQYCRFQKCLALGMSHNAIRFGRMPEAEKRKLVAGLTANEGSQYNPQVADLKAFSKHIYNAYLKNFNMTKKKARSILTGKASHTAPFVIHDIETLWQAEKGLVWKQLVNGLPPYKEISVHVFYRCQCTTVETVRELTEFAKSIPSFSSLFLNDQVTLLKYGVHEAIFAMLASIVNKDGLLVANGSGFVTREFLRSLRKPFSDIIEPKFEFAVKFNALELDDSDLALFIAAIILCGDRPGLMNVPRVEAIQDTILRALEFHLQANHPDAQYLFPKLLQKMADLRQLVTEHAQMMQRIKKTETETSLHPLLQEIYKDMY
Vitamin D3 receptor (Homo sapiens), sequence (P11473 whole entry, looked up): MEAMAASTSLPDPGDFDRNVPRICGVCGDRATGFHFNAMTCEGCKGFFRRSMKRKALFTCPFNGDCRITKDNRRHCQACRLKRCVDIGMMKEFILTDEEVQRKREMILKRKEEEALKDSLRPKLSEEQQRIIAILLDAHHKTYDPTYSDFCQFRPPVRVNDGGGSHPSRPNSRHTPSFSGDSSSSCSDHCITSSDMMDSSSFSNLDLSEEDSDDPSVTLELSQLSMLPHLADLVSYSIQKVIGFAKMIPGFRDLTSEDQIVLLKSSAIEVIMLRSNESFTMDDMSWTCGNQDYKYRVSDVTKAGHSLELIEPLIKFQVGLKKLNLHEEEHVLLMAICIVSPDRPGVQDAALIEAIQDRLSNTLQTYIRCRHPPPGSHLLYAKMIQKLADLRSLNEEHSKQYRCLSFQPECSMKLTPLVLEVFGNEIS
Retinoic acid receptor RXR-alpha (Homo sapiens), sequence (P19793 whole entry, looked up): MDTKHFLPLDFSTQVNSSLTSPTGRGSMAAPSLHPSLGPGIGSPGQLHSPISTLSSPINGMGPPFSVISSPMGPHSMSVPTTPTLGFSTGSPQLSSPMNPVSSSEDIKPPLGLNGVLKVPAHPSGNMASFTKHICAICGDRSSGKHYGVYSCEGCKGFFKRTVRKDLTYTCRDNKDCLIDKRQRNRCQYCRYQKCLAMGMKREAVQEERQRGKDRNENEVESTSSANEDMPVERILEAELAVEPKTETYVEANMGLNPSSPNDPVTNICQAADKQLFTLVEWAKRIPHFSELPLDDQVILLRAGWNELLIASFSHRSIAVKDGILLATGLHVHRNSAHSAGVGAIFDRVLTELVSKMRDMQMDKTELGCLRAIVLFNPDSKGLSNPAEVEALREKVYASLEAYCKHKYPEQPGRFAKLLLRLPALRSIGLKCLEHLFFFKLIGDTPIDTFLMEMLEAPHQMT

In the case of `CN(C/C=C/c1ccccc1)Cc1cccc2ccccc12`, the result in [1] and in experiment [3] was inactive. Besides, the Potency entry in [2], in experiment [4] and in [6] was “inactive” each time. Further, the Potency was 26.6 µM (active) in experiment [5], 13.4 µM (active) in experiment [7] and 26.6 µM (active) in [8].
For the compound `CC(C)(C)c1cc(CCC(=O)OCCSCCOC(=O)CCc2cc(C(C)(C)C)c(O)c(C(C)(C)C)c2)cc(C(C)(C)C)c1O`, the Potency entry in experiment [9], in experiment [10], in experiment [11], in [12], in experiment [7] and in experiment [8] was “inactive” throughout.
On to `Oc1ccc(Cl)cc1C1CCCC1`, for which the Potency result in experiment [13], in experiment [14], in experiment [15], in experiment [16], in experiment [4] and in experiment [5] was “inactive” in each case. The Potency result in [9] and in experiment [8] was “inactive” throughout. Further, the compound was called inactive in experiment [1] and in experiment [3]. Further, the Potency in experiment [12] was 11 µM (active).
In the case of `CCCC(=O)c1cc(O)c(O)cc1O`, the Potency entry in experiment [10] and in [7] was “inactive” throughout.
Take `O=C1Cc2ccccc2C1`: the Potency result in experiment [17] is “inactive”.
`CCCCCCCC/C=C\CCCCCCCC(=O)N(CCO)CCO`: the Potency in experiment [13] is 43.5 µM (active); in experiment [16] it was 54.7 µM (active); in experiment [5], 43.5 µM (active). Further, the Potency entry in experiment [14], in experiment [2], in experiment [15], in [19], in experiment [20] and in experiment [8] was “inactive” in each case. The Potency result in experiment [17] is “inactive”. In experiment [18], the compound was called inactive.
Turning to `c1ccc(-c2nc3ccccc3[nH]2)cc1`, the Potency result in experiment [11], in experiment [12], in experiment [7] and in experiment [17] was “inactive” throughout.
For `CC/C=C\C/C=C\C/C=C\CCCCCCCC(=O)OC`, the Potency result in experiment [10], in [11], in experiment [8] and in experiment [17] was “inactive” in each case.
Consider `O=C(c1ccccc1)c1ccc(Cl)cc1`, for which, in [9], the Potency is 68.6 µM (active). Further, the Potency result in experiment [8] and in experiment [17] was “inactive” in each case.
Consider `CCN(CC)c1ccc(C=O)c(O)c1`, for which the Potency entry in experiment [10], in [11], in experiment [12], in experiment [8] and in [17] was “inactive” each time.
Consider `[Cl][Dy]([Cl])[Cl]`, for which the Potency result in experiment [9], in [7] and in experiment [8] was “inactive” in each case.
`COc1cc(C(C)C)ccc1C`: in experiment [10], the viability change, negative = cytotoxic was 8.58% [at 15.8 µM]. Further, in [12], the activation was -1.52% [at 15.8 µM]. The figures for the activity change, negative = cytotoxicity in [7] and in experiment [8] were 10.4% [at 15.8 µM] and -0.431% [at 19 µM], respectively. Moreover, the activity, negative = inhibition in experiment [17] was 191% [at 19 µM].
Regarding `O=C(Nc1ccc([N+](=O)[O-])cc1)Nc1ccc([N+](=O)[O-])cc1` (tested in a mixture with another compound), the Potency entry in experiment [10], in experiment [11], in [12] and in [8] was “inactive” in each case. The Potency in [7] is 0.848 µM (active).
Turning to `COc1cc(/C=C/C(=O)CC(=O)/C=C/c2ccc(O)c(OC)c2)ccc1O`, the Potency is 34.9 µM (active) in experiment [13]; 24.7 µM (active) in [16]; 43.9 µM (active) in experiment [4]; 49.3 µM (active) in [5]; 49.3 µM (active) in [20]; 61.5 µM (active) in [9]. Moreover, the Potency entry in [17] is “inactive”.
Consider `CC1(C)[C@H]2CC[C@]1(C)C(=O)C2`, for which the Potency entry in [10], in experiment [7], in experiment [8] and in experiment [17] was “inactive” each time. The Potency in experiment [11] is 19.5 µM (active).
In the case of `c1ccc2cc3c4ccccc4c4ccccc4c3cc2c1`, the Potency entry in experiment [13], in experiment [14], in experiment [2], in [16], in experiment [4] and in [19] was “inactive” each time. In addition, the Potency entry in experiment [5], in experiment [20], in experiment [10], in experiment [12], in experiment [7] and in [8] was “inactive” each time. For the same compound, in experiment [17], the Potency entry was “inactive”. Besides, the result in [1] and in experiment [18] was inactive.
